Laboratory results as given in the supplement of paper PMC10981050.
Several values for one entry are separate records, joined by “and”; a condition that tells them apart may be missing. Equal entries are not always repeated. Structures can show the parent of a compound that is named as a salt.

Experiments:
Experiment in all cases: cell viability relative to vehicle control; higher = less cytotoxic
Details in all cases: 10 µM
K562 = test system: K562
Outline: (§1)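 Each screen used CRISPR-edited mutant and wild-type clones from four leukaemia lines. Compounds were acoustically dispensed at a single 10 µM dose, and CellTiter-Glo luminescence was read after 48 h with the supernatant first removed. Viability was analysed in Genedata Screener and given as percent of the on-plate vehicle control.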

MARIMO = test system: MARIMO
Outline: as §1

MOLM14 = test system: MOLM14
Outline: as §1

OCI-AML2 = test system: OCI-AML2
Outline: as §1

| SMILES | cell viability (K562; SRSF2 genotype: SRSF2 P95H/wt) | cell viability (K562; SRSF2 genotype: SRSF2 wt/wt) [%] | cell viability (MARIMO; SRSF2 genotype: SRSF2 P95H/wt) [%] | cell viability (MARIMO; SRSF2 genotype: SRSF2 wt/wt) [%] | cell viability (MOLM14; SRSF2 genotype: SRSF2 P95H/wt) [%] | cell viability (MOLM14; SRSF2 genotype: SRSF2 wt/wt) [%] | cell viability (OCI-AML2; SRSF2 genotype: P95H/wt) [%] | cell viability (OCI-AML2; SRSF2 genotype: wt/wt) [%] |
| --- | --- | --- | --- | --- | --- | --- | --- | --- |
| O=C(Nc1nc2cccc(-c3ccc(CN4CCS(=O)(=O)CC4)cc3)n2n1)C1CC1 | 89.3% and 94.9% | 84.5 | 71.2 | 73 | 48.1 | 45.3 | 20.1 | 41.7 |
| CCn1c2ccccc2c2cc(Nc3ccnc(NCCCN4CCOCC4)n3)ccc21 | 4.34% and 6.16% | 6.8 | 19.1 | 24.9 | 2.38 | 0.71 | 0.41 | 1.05 |
| COc1cc(-c2ncn(/C=C\C(=O)OC(C)C)n2)cc(C(F)(F)F)c1 | 5.77% and 12.8% | 10.7 | 19.1 | 20.6 | 2.46 | 0.92 | 4.82 | 9.13 |
| C=CC(=O)Nc1cc(Nc2nccc(-n3cc(CN(C)C)c(-c4ccccc4)n3)n2)c(OC)cc1N1CCOCC1 | 85.6% and 94.6% | 84.8 | 76.5 | 80.2 | 74.2 | 75.5 | 63.9 | 63.3 |
| CC(S)C(=O)NCC(=O)O (stereo not given) [Tiopronin (Thiola)] | 111% and 110% | 104 | 105 | 105 | 100 | 105 | 100 | 112 |
| O=C(NOCCO)c1ccc2cncn2c1Nc1ccc(I)cc1F | 78.1% and 89.5% | 80.8 | 41.2 | 37 | 43.5 | 27 | 39.1 | 40.2 |
| CC(C)n1nc(-c2cc3cc(O)ccc3[nH]2)c2c(N)ncnc21 [Torkinib (PP242)] | 21.2% and 25.5% | 21.9 | 23.1 | 23 | 12.8 | 9.03 | 9.37 | 15.1 |
| CCC[C@@H]1C[C@@H](C(=O)N[C@@H]([C@H]2O[C@H](SC)[C@H](O)[C@@H](O)[C@H]2O)[C@@H](C)O)N(C)C1 [Lincomycin hydrochloride (Lincocin)] | 102% and 79.7% | 82.2 | 88.7 | 95.2 | 92.6 | 91.7 | 79.5 | 93.9 |
| CC(C)c1noc(N2CCC(COc3ccc(-c4ccc(S(C)(=O)=O)cc4)nc3)CC2)n1 | 59.8% and 77.2% | 70.5 | 70 | 34.1 | 90.4 | 95.7 | 28.4 | 36.8 |
| CCCCC(=O)OCC(=O)[C@H]1[C@H](C)C[C@H]2[C@@H]3C[C@H](F)C4=CC(=O)C=C[C@]4(C)[C@@]3(F)[C@@H](O)C[C@@]21C [Diflucortolone valerate] | 96.5% and 92.7% | 104 | 95.1 | 98.2 | 92 | 96 | 99.4 | 118 |
